# Values joined by “and” are separate entries in the source; they are usually repeats but may differ in a detail not shown here. Identical values can stand only once. Inconclusive results are not listed. Values without a mark were called inactive. Active and inactive are the calls of the source. Calls come from the whole dose curve; as a rule, active = well fitted cell-killing curve with a large enough effect; inconclusive = small, poorly fitted or top-dose-only effect, or effect the other way; inactive = no such curve, though single readings can be large or run the other way.
# Assay: Viability qHTS for spleen associated tyrosine kinase inhibitor (SYKi) drug resistant MV4-11 cells (AID 1963824); note: nearly all actives have a fitted effect of over 35% in size
# Settings: SYKi-resistant MV4-11 viability, CellTiter-Glo, 72 h; series mostly up to 45 µM; viability, % of control: at the top concentration
# Method in brief: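 SYK-inhibitor-resistant MV4-11 AML cells were seeded at 500 per well onto compound and cultured 72 hours (37 °C, 5% CO2). CellTiter-Glo was then added, and after 10 min at room temperature, luminescence gave viability.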
# Potency is the fitted concentration of half-maximal effect.
SMILES,Potency,"viability, % of control"
O=C(NCCCNc1nc(Nc2cccc(CN3CCOCC3)c2)ncc1C1CC1)C1CCC1,0.291 µM (active),–
CCCCC/C(C=O)=C\c1ccccc1,–,100%
CCN1CCN(Cc2ccc(Nc3ncc(F)c(-c4cc(F)c5nc(C)n(C(C)C)c5c4)n3)nc2)CC1,366 nM (active) and 417 nM (active),–
Oc1cccc(-c2c3nc(c(-c4cccc(O)c4)c4ccc([nH]4)c(-c4cccc(O)c4)c4nc(c(-c5cccc(O)c5)c5ccc2[nH]5)CC4)C=C3)c1,18.8 µM (active),–
O=C(/C=C/C#Cc1cccc(NS(=O)(=O)c2ccccc2)c1)NO,0.363 µM (active),–
Nc1ccc(C(=O)O)c(O)c1,–,71.9%
CCNC1(C(N)=O)CCN(c2ncnc3c2nc(-c2ccccc2Cl)n3-c2ccc(Cl)cc2)CC1,16.6 µM (active),–
CC(C)n1nc(-c2cc3cc(O)ccc3[nH]2)c2c(N)ncnc21,668 nM (active) and 291 nM (active),–
CCOC(=O)c1ccnc(CNCC(=O)N(CC)CCN(C)C)c1,–,73.8%
CN=C(NC#N)NCCSCc1csc(N=C(N)N)n1,–,98%
CO/N=C(/C(=O)N[C@@H]1C(=O)N2C(C(=O)[O-])=C(C[n+]3ccn4ncccc43)CS[C@H]12)c1nsc(N)n1,–,64.8%
C[C@H](NC(=O)c1c(N)nn2cccnc12)c1cc2cccc(C#Cc3cnn(C)c3)c2c(=O)n1-c1ccccc1,7.23 µM (active),–
O=c1sn(-c2cccc3ccccc23)c(=O)n1Cc1ccccc1,11.6 µM (active) and 8.33 µM (active),–
O=C(Nc1ccc(OC(F)(F)Cl)cc1)c1cnc(N2CC[C@@H](O)C2)c(-c2ccn[nH]2)c1,6.61 µM (active),–
CCCCN(CCCC)CCCOC(=O)c1ccc(N)cc1,–,69%
C=CC(=O)N1CCC(CNc2ncnc(N)c2-c2ccc(Oc3ccccc3)cc2)CC1,8.33 µM (active),–
FC(F)(F)C(F)(F)C(F)(F)C(F)(F)C(F)(F)C(F)(F)C(F)(F)C(F)(F)Br,–,95.7%
CC1(N)CCN(c2cccnc2NC(=O)c2nc(-c3ncccc3C(F)(F)F)cnc2N)CC1,11.8 µM (active),–

SMILES,Potency,"viability, % of control"
Cc1ncc(NC(=O)c2cccc(C(F)(F)F)c2)cc1-c1cnc(OC2CCOCC2)c(N2CCOCC2)c1,5.9 µM (active),–
COc1cc2ncnc(Nc3ccc(O)c(Br)c3)c2cc1OC,1.64 µM (active) and 1.66 µM (active),–
Nc1nccc2c1ncn2[C@@H]1C=C(CO)[C@@H](O)[C@H]1O,0.209 µM (active),–
CN1CCN(c2ccc3nc(-c4c(N)c5c(F)cccc5[nH]c4=O)[nH]c3c2)CC1,16.4 nM (active) and 18.6 nM (active),–
Cc1cc(OCCOCC[N+](C)(C)Cc2ccccc2)ccc1C(C)(C)CC(C)(C)C,2.66 µM (active),–
CC1(C)CN(C(=O)c2ccc(-c3cccc4nc(NC(=O)C5CC5)nn34)cc2)C1,16.4 µM (active),–
CCN(CC)C(=O)N1CCN(C)CC1,–,117%
Cc1cc(CS(=O)(=O)c2ccccc2)cc(OCc2ccc(CN3CCC[C@@H]3CO)cc2)c1,16.6 µM (active),–
CC(C)CNc1ccnc(NCc2csc(-c3ccccc3)n2)n1,1.16 µM (active),–
O=C(O)c1ccccc1C(=O)Nc1ccc(S(=O)(=O)Nc2nccs2)cc1,–,70.6%
C=C1CCC2[C@](C)(CO)C(O)CC[C@]2(C)C1C/C=C1/C(=O)OCC1O (stereo partly specified),2.63 µM (active),–
O=C(Nc1cc(Oc2cc(F)c(NC(=O)C3(C(=O)Nc4ccc(F)cc4)CC3)cc2F)ccn1)C1CC1,25.9 nM (active) and 66.1 nM (active),–
C=C[C@H]1CN2CC[C@H]1C[C@@H]2[C@@H](O)c1ccnc2ccc(OC)cc12,–,84.2%
CC(C)(C)CC(C)(C)c1ccc(OCCOCC[N+](C)(C)Cc2ccccc2)cc1,2.37 µM (active) and 1.46 µM (active),–
O=C(O)[C@@H]1[C@H]2C[C@H]3c4[nH]c5ccccc5c4CCN3C[C@@H]2CC[C@@H]1O,5.96 µM (active),–
C[C@H]1C[C@H]2[C@@H]3CCC4=CC(=O)C=C[C@]4(C)[C@@]3(Cl)[C@@H](O)C[C@]2(C)[C@@]1(O)C(=O)CO,13.3 µM (active),–
CC(C)OC(=O)c1cc(C(=O)OC(C)C)cc([N+](=O)[O-])c1,–,75.1% [at 91.9 µM]
CC[C@@]1(O)C(=O)OCc2c1cc1n(c2=O)Cc2c-1nc1ccccc1c2CCNC(C)C,0.0059 µM (active),–

# Reference: PubChem BioAssay (NCATS)
